# SARS PLpro yeast – blocks SARS-CoV papain-like protease in a yeast assay | S. cerevisiae expressing SARS-CoV PLpro, growth rescue | Potency, µM (series often up to 32.9 µM), most hits filed as activators | 0.19% of 330,000 active | AID 485353; calls by dose curve; note: nearly all actives have a fitted effect of over 55% in size
# Pf growth 48h – P. falciparum growth inhibition at 48 hours (one generation). P. falciparum luciferase growth in erythrocytes, 48 h. Potency, µM (series often up to 28.7 µM), usual class: inhibitors. 5.9% of 310,000 active
#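 In quantitative HTS format, infected erythrocytes bearing luciferase-reporter parasites were treated for a single generation at 37 C. Luminescence after adding detection reagent served as the growth measure.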
# Pf growth 96h – P. falciparum growth inhibition at 96 hours; P. falciparum luciferase reporter growth, 96 h; Potency, µM (series often up to 28.7 µM), hits mostly inhibitors; 6.9% of 320,000 active; AID 504834
#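 Infected RBCs, 2% Hct / 0.05% parasitemia final; luciferase-reporter P. falciparum; cpd 96 h, 37 C, 5% CO2; luciferase detection reagent; luminescence.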
# NS1 function inh – influenza NS1 inhibition; 0.4% of 270,000 active; Potency, µM (highest dose often 46.1 µM); AID 2326; calls by dose curve; note: actives are rising curves; nearly all actives have a fitted effect of over 50% in size
#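 OD600 was taken as the measure of yeast growth restored by compound in an NS1-expressing S. cerevisiae strain. Cells had been washed out of glucose medium and diluted 1:100 into galactose -URA medium, pH 6.0.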
# A number is an active result; n = inactive; u = inconclusive; x = no result shown; [ ] = another dose, or the depositor's remark. Sampled rows, rich in hits. Any-hit rate of the full collection: about 10%. Unless noted, calls come from the whole dose curve; as a rule, active = well fitted inhibition curve with a large enough effect; inconclusive = small, poorly fitted or top-dose-only effect, or another doubt; inactive = no such curve, though single readings can be large or run the other way.
SMILES,SARS PLpro yeast,Pf growth 48h,Pf growth 96h,NS1 function inh
COC(=O)c1c(-c2ccc3ccccc3c2)csc1NC(=O)Cc1ccc(OC)c(OC)c1,n,8.3µM,9.3µM,n
COc1ccccc1N1CCN(CC(=O)c2c(C)n(C)c3ccccc23)CC1,n,u,u,n
Cc1cc(C)c(S(C)(=O)=O)c(Oc2ccc(F)cc2)n1,n,n,u,n
C=CCN1C(=O)c2ccc(C(=O)N(C)CC(=O)Nc3ccc(Br)cc3C)cc2C1=O,n,n,n,x
Cc1ccc(NC(=O)CN(C)C(C)C(=O)Nc2ccc(S(=O)(=O)N3CCCC3)cc2)cc1 (stereo not drawn),n,12µM,12µM,x
COc1ccc(S(=O)(=O)N2CCC3(CC2)OCCN3S(=O)(=O)c2ccc(OC)cc2)cc1,n,u,9.3µM,x
O=C(Nc1ccncc1)c1cc(S(=O)(=O)N2CCN(c3ccccc3)CC2)ccc1Cl,n,12µM,u,x
CCCC(C(=O)OCC)P(=O)(c1ccccc1)c1ccccc1 (stereo not drawn),n,x,u,u
O=C(O)c1nc(-c2ccccc2)n(-c2ccccc2)n1,n,n,n,n
Cc1cc(S(=O)(=O)Nc2ccc(C(=O)N3CCN(c4ccccc4O)CC3)cc2)ccc1F,n,n,n,n
COc1cc(/C=C/C(=O)O)ccc1OS(=O)(=O)c1c(C)c(C)cc(C)c1C,n,10.4µM,n,x
COc1cccc(C(=O)Nc2ccc(S(=O)(=O)N3CCCCC3)cc2)c1OC,n,11.7µM,5.22µM,n
COc1ccc(OCCSc2nnc(-c3ccoc3C)n2C)cc1,n,8.3µM,u,n
O=C1N=C(N2CCOCC2)S/C1=C/c1cccs1,n,n,11.7µM,n
CC1(c2ccc3ccccc3c2)NC(=O)N(CC(=O)NCC(C)(C)N2CCOCC2)C1=O (stereo not drawn),n,n,n,x
C[C@@H]1CCC(=O)N(CC[C@H](Sc2ccc(Br)cc2)c2ccccc2)CC1,n,u,u,x
CCOC(=O)c1cc(C)sc1NC(=O)CSC1=NCCS1,n,u,9.28µM,n
COc1ccc2[nH]c(=O)c(CN(Cc3cccs3)C(=S)Nc3ccccc3)cc2c1,n,u,4.7µM,n
COc1ccccc1NC(=S)N(CCCN1CCOCC1)Cc1cn(C)c2ccccc12,n,u,n,n
COc1ccc2c(c1)C(=O)/C(=C/C=C/c1ccccc1)CC2,n,u,2.3µM,n
O=C(CSc1nnc(NC(=O)c2ccccc2F)s1)NCC1CCCO1 (stereo not drawn),n,n,n,n
O=C(NNc1cccc(Cl)c1)c1cccnc1Oc1ccccc1,n,n,n,n
CCCCc1nc2ccccc2c(N)c1CCC (tested in a mixture with another compound),n,9.28µM,u,n
CC1Sc2ccc(S(=O)(=O)CCC(=O)Nc3ccccn3)cc2NC1=O (stereo not drawn),n,n,9.3µM,n
COC(=O)C1C(O)C(C)C(O)C(C)(O)/C=C\C=C(/C)C(=O)Nc2c(C)c(OC(C)=O)c3c(c2O)C(=O)C(C)=C2OCOC(=C23)/C(C)=C/C(C)(O)C(O)C(C)C1O (stereo not drawn),n,2.9µM,u,n
SMILES,SARS PLpro yeast,Pf growth 48h,Pf growth 96h,NS1 function inh
CC(Sc1ccccc1)C(=O)NCCc1ccccc1 (stereo not drawn),n,n,9.28µM,n
CCc1noc(C)c1C(=O)N1CCN(c2cccc(C)c2C)CC1,n,u,n,x
CCOc1ccc(NC(=O)CN(C)C(=O)CC2CCCCC2)cc1OCC,n,u,u,x
C#CCOCCOCCOCCNc1nc(N2CCN(C(=O)CCCCCCCCCCNC(=O)[C@@H](CCSC)n3cc(CCO)nn3)CC2)nc(N2CCN(C(=O)CCCCCCCCCCNC(=O)[C@H](CCSC)n3cc(CCO)nn3)CC2)n1,n,0.33µM,0.29µM,x
O=C(NCCCn1ccnc1)C1c2ccccc2Oc2ccccc21,n,n,10µM,n
COc1ccc(-c2oc3ccc(-c4cc(OC)c(OC)c(OC)c4)cc3c2C#Cc2ccsc2)cc1,n,n,7.4µM,n
CCOC(=O)C(NCc1ccccc1OC)(NC(=O)c1ccccc1)C(F)(F)F (stereo not drawn),n,u,n,n
O=C(COC(=O)c1ccc2c(c1)OCO2)NC1CCCCC1,n,x,x,x
COC(=O)[C@@]1(C)[C@H]2C(=O)N(C)C(=O)[C@H]2[C@H]2CN=C(SCc3ccc(C#N)cc3)N21,n,x,x,x
COC(=O)c1ccc(/C=C/C(=O)OCC(=O)Nc2cc(C)on2)cc1,n,x,x,x
COC(=O)CSc1nc(-c2ccc(F)cc2)cc(C(F)(F)F)n1,n,n,n,n
O=C(O)c1cc(S(=O)(=O)N2CCN(C(c3ccccc3)c3ccccc3)CC2)ccc1Cl,n,12µM,9.3µM,n
O=C(Nc1cccc(-n2cnnn2)c1)C1CCCN(Cc2cccc(C(F)(F)F)c2)C1 (stereo not drawn),n,15µM,n,n
Cc1cc(Cl)ccc1OCC(=O)Nc1ccc2oc(=O)ccc2c1,n,n,12µM,n
CCc1cc(-c2[nH]ncc2-c2ccc([N+](=O)[O-])cc2)c(O)cc1OC,n,4.65µM,n,n
O=c1[nH]c2ccccc2cc1CN(Cc1cccnc1)S(=O)(=O)c1ccc(Cl)cc1,n,u,u,n
OC(CCN1CCCCC1)(c1ccccc1)c1ccccc1,n,u,u,n
COc1ccc(C2=NNC(=Nc3cc(S(=O)(=O)N(C)C)ccc3C)SC2)c(OC)c1,n,1.7µM,n,n
COc1cccc(CC2(CO)CCCN(Cc3[nH]c4ccc(C)cc4c3C)C2)c1 (stereo not drawn),n,9.3µM,5.9µM,n
COc1cccc(Sc2nc(-c3ccccc3)ncc2S(C)(=O)=O)c1,n,x,9.28µM,n
COc1ccc(CN2CCN(c3ccccc3)CC2)c(C)c1C,n,x,n,n
Cc1ccc(-n2nnc3ccccc3c2=O)cc1C,n,n,n,n
C=CCNC(=O)CN(c1cc(Cl)ccc1OC)S(=O)(=O)c1ccc(C)c([N+](=O)[O-])c1,n,2.62µM,n,n
COc1ccc(Cc2nc3ccc(C(=O)N(C)CCCN4CCOCC4)cc3o2)cc1,n,n,u,n
COCC(CN1CCN(C2=NS(=O)(=O)c3ccccc32)CC1)OC(=O)c1ccccc1 (stereo not drawn),n,n,n,n
SMILES,SARS PLpro yeast,Pf growth 48h,Pf growth 96h,NS1 function inh
CC(C)(C)C(=O)/C(=C\c1ccc([N+](=O)[O-])cc1)n1cncn1,n,12µM,u,n
O=C(O)CCN1C(=O)C2CCCCC2C1=O (stereo not drawn),n,x,0.738µM,n
Cc1ccc2cc(C#N)c(N3CCCN(C(=O)c4cnccn4)CC3)nc2c1,n,n,u,n
Nn1c(CN2CCCCC2)nc2ccccc2c1=O,n,n,2.3µM,n
Cc1ccc(S(=O)(=O)n2ccc(-c3ccc(OCc4c(F)cccc4Cl)cc3)n2)cc1,n,9.3µM,n,n
COc1cccc(-c2nnc(NC(=O)c3ccc(Cl)s3)o2)c1,n,u,12µM,n
Cc1ccc(C)c(NC(=S)NC(NC(=O)N(C)C)C(Cl)(Cl)Cl)c1 (stereo not drawn),n,u,u,n
COCCNC(=O)CN(C(=O)CCC(=O)Nc1ccccn1)c1ccc(C)cc1,n,n,n,n
CC(C)(CN1CCN(C(c2ccccc2)c2ccccc2)CC1)NS(=O)(=O)c1ccccc1,n,12µM,10µM,n
Cc1cccc(C(=O)NC2CCN(C(=O)Nc3ccc(F)cc3)CC2)c1,n,n,n,n
O=c1[nH]c2cc3c(cc2cc1CN(Cc1nnnn1CC1CCCO1)C1CCCC1)OCO3 (stereo not drawn),n,n,10.4µM,n
COc1ccc2nc(SCC(=O)N(C)C3CCCCC3)[nH]c2c1,n,u,u,x
O=C(/C=C/c1ccc(Cl)cc1)N1CCN(c2ccc([N+](=O)[O-])c(N3CCOCC3)c2)CC1,n,u,10µM,n

# Compound activity from PubChem.
